Screening data (PubChem BioAssay)
TMEM16A inh: blocks the mouse calcium-activated chloride channel TMEM16A; HEK293 TMEM16A/YFP iodide influx fluorescence, ionomycin; normalized B-score (activity score, 25-100; higher = stronger inhibition) at 10 µM; 310,000 tested, 1.2% active; AID 588511;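 active = ratio plate-corrected score three or more library SD toward inhibition, starting fluorescence score within five deviations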;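 note: score derived from kinetic fluorescence span divided by baseline fluorescence per well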
Target sequence (Q8BHY3 whole entry, looked up): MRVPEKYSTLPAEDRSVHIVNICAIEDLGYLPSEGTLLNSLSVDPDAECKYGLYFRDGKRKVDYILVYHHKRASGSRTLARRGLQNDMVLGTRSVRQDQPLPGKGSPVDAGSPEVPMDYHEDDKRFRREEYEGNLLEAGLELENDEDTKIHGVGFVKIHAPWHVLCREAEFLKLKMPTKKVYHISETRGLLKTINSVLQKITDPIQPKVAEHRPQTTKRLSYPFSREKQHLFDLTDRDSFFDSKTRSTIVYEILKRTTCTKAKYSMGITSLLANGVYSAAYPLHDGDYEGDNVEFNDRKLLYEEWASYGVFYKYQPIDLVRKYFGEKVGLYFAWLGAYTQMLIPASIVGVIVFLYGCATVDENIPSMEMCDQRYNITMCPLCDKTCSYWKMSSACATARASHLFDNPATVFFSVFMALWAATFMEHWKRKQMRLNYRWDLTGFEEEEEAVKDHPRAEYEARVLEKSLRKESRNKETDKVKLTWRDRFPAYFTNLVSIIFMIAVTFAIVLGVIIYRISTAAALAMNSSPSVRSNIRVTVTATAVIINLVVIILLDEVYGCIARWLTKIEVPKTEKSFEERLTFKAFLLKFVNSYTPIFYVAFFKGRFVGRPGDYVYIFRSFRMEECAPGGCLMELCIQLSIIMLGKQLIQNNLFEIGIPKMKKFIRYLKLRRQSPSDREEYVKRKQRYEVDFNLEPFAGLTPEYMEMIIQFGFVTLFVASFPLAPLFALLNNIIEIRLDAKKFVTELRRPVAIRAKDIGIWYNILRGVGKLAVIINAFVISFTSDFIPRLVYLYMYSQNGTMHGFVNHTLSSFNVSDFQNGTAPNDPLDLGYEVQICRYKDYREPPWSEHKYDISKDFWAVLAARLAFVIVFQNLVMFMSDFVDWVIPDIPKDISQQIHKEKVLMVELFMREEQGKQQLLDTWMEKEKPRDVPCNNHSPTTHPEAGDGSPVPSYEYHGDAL
TMEM16A act: mouse TMEM16A channel activation, primary screen; HEK293 TMEM16A/YFP-H148Q/I152L, iodide quench fluorescence; hits give low values; B-score at 10 µM; 340,000 tested, 0.3% active; Q8BHY3; AID 623877;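 active = fluorescence-ratio B-score plate-corrected deviation score at least 3 library SD below zero, with starting fluorescence score within 5 deviations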;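 note: channel opened by trigger with iodide after compound preincubation; score built on the fluorescence ratio of max minus min over baseline; more negative score means more quench and so TMEM16A activation or potentiation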
KLF5 inh: suppresses KLF5 promoter-driven expression. DLD-1 KLF5 promoter-luciferase reporter, luminescence. inhibition, % at 5 µM. 290,000 tested, 0.23% active. AID 1700;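 active = inhibition above a per-plate limit of that plate's mean compound inhibition plus 3 SD, cut at about 60% in these data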;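 note: 0% = DMSO wells and 100% = LY294002 at 200 µM; higher means less KLF5 promoter-driven luciferase light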
697 NFkB inh: inhibitors of the PMA/ionomycin-induced NF-kB reporter in 697 B cells; 697 B-cell NF-kB luciferase reporter, 16 h; inhibition, % at 4 µM; 330,000 tested, 0.33% active; in the data active = inhibition above about 35%
aSyn UTR inh: MLPCN primary screen, SNCA 5' untranslated region. alpha-synuclein 5'UTR reporter, inhibitor activity. inhibition, % (tested at 7.5 µM). 300,000 tested, 0.82% active; in the data active = inhibition above about 60%;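 note: H4 neuroglioblastoma cells stably carrying SNCA 5'UTR luciferase fusion; 0% = DMSO wells and 100% = positive control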
Jurkat NFkB inh: lowers PMA/ionomycin-induced NF-kB signal in Jurkat cells; PMA/ionomycin-induced NF-kB luciferase reporter, luminescence; inhibition, % at 4 µM; 330,000 tested, 0.53% active; AID 435003; in the data active = inhibition above about 50%
* marks the source's active call; other numbers are inactive results; i = inactive; / = not tested or not shown. Rows were chosen to be rich in hits. Some 2.5% of all compounds tested hit in one or more screens of this group.

SMILES	TMEM16A inh	TMEM16A act	KLF5 inh	697 NFkB inh	aSyn UTR inh	Jurkat NFkB inh
CC1(C(=O)CSc2nc3ccccc3s2)CCC(=O)O1 (stereo unspecified)	100*	i	-17	-50	-28	-15
COc1ccc(S(=O)(=O)N2CCCC(C(=O)NCc3ccc4c(c3)OCO4)C2)cc1 (stereo unspecified)	i	i	-7	10	2	1
Cc1cc(C)nc(NC2=NCCN2C(=S)Nc2ccc(C)c(C)c2)n1	i	i	-9	16	2	10
OCCN=C1CCCc2c1[nH]c1ccc(Br)cc21	i	i	-1	4	62*	0
CC(=O)Nc1ccc(S(=O)(=O)NC2(c3ccccc3)C(=O)N(C)C(=O)N(C)C2=O)cc1	/	i	/	/	/	/
CC(=O)NC1=NC(=O)/C(=C/c2cc(C)n(-c3cccc(C(=O)O)c3)c2C)S1	/	-6.4*	-12	-7	16	29
O=C1[C@@H]2Cc3c([nH]c4ccccc34)C(c3cccc([N+](=O)[O-])c3)N2C(=O)CN1C1CCN(Cc2ccccc2)CC1 (stereo partly specified)	i	i	22	16	18	28
O=S(=O)(Nc1ccc2c(c1)OCCO2)c1ccc2oc3ccccc3c2c1	25*	i	2	-5	-29	5
O=C(CN1CCCCC1)Nc1nc(-c2ccccc2)cs1	i	i	-99	-5	-77	-17
Cc1ccc(CC(=O)Nc2ccc(C(=O)N3CCOCC3)cc2)cc1	i	i	-11	8	-13	19
O=C(N/N=C/c1cccnc1)c1cccc(Cl)c1	i	i	-64	-14	-16	-2
CCOC(=O)c1c(N/N=C/c2cccnc2)n[nH]c1C	i	i	-53	-26	-157	17
CC(OC(=O)CNS(=O)(=O)c1ccc(C#N)cc1)C(=O)Nc1cccc(C#N)c1 (stereo unspecified)	i	i	/	12	3	19
O=C(CN(Cc1ccco1)Cc1ccco1)Nc1cc(S(=O)(=O)N2CCCCC2)ccc1Cl	/	i	/	3	/	9
COc1ccc(N(C(=O)Cc2cccs2)C(C(=O)NC2CCCC2)c2ccncc2)cc1OC (stereo unspecified)	i	i	2	-4	-5	7
CN(C)S(=O)(=O)c1cccc(NC(=S)Nc2cc(Cl)cc(Cl)c2)c1	100*	i	-5	17	9	-5
Cc1cc(C)cc(NC(=O)CSCc2nc3c(nnn3Cc3ccc(F)cc3)c(=O)[nH]2)c1	25*	i	-35	13	18	-7
O=C(OCn1nnc2ccccc2c1=O)c1cccnc1Cl	100*	i	-4	4	/	4
C[C@@]12C(=O)N(CC3CC3)CC(=O)N1[C@H](C1CC1)[C@@H]1C(=O)N(c3ccccc3)C(=O)[C@@H]12	i	i	-12	4	12	25
Cc1ccc(C)c(N2CCN(C3CCCCC3NS(=O)(=O)c3ccccc3)CC2)c1 (stereo unspecified)	i	-6.2*	1	2	14	2
COC(=O)C1=C(C)NC(C)=C(C(=O)OCC(C)C)C1c1ccccc1[N+](=O)[O-] (stereo unspecified)	i	i	/	15	71*	12
O=C(CN1CCCC1c1cccs1)N1CCN(S(=O)(=O)c2ccccc2)CC1 (stereo unspecified)	/	i	/	0	/	-1
COc1cc(/C=N/N=C(N)N)ccc1OCc1ccc(Cl)cc1	100*	i	-77	-144	39	-5
Cc1ccc(C(=O)O)cc1NC(=S)NC(=O)c1ccc(COc2ccccc2)cc1	25*	i	-3	-10	-17	-6
CCCOc1nc2c(c(=O)n(C)c(=O)n2C)n1Cc1cccc2ccccc12	100*	i	-10	-70	-6	18
SMILES	TMEM16A inh	TMEM16A act	KLF5 inh	697 NFkB inh	aSyn UTR inh	Jurkat NFkB inh
CC1(C)CCN2CCC(C)(C)c3c(O)ccc1c32	i	i	-22	-22	23	25
Clc1ccc(-c2cn3nc4c(nc3n2)CCCC4)cc1	i	i	-24	-141	88*	-115
NS(=O)(=O)c1ccc(CNC(=O)Cn2nc(C(F)F)cc2C(F)F)cc1	/	-4.6*	/	16	/	5
CCOC(=O)c1[nH]c2ccc(OC)cc2c1NC(C)=O	i	/	-32	20	18	-3
O=C(NCCc1ccc(Cl)cc1)C1CC(=O)N(C2CCCC2)C1 (stereo unspecified)	i	i	-16	8	-2	-4
Cc1ccccc1C(=O)N1CCc2cc(-c3csc(NC(=O)CN4CCCC4)n3)ccc21	25*	i	-47	-4	-99	-9
COc1ccc(CC(=O)OCC(=O)c2ccc(F)cc2)cc1	/	i	/	-16	/	-9
CC(C)Oc1ccc(C(=O)OCC(=O)N2CCCc3ccccc32)cc1	i	i	/	-14	0	11
Oc1ccc(-c2[nH]ncc2-c2ccc(Br)cc2)c(O)c1	i	i	-5	-5	-35	2
COc1cccc(/C=N/NC(=S)Nc2cccc(S(=O)(=O)N(C)C)c2)c1	i	i	6	-1	-7	-7
COC(=O)c1c(C(=O)OC)c(-c2cccc(Cl)c2)n2c1CS(=O)(=O)C2	i	i	-12	-23	18	15
O=C(N/N=C/c1cccnc1)c1ccc(NC(=O)c2ccccc2Cl)cc1	i	i	-3	-15	33	-28
COc1ccc(NC2CCCN(C(=O)C3(C)CCCCC3)C2)cc1 (stereo unspecified)	i	i	-19	-7	1	-10
COc1ccccc1N1CCN(C2CCCCC2NS(=O)(=O)c2ccc(Cl)cc2)CC1 (stereo unspecified)	i	-33*	1	-30	15	-4
CCOc1ccccc1N(CC(=O)N1CCOCC1)S(=O)(=O)c1ccc(SC)cc1	/	-9.8*	-4	/	-1	/
CC1CCC2(CC1)NC(=O)N(CC(=O)Nc1ccc(C(N)=O)cc1)C2=O (stereo unspecified)	/	i	/	-6	/	10
O=C(Nc1ccc(-c2noc(-c3ccccc3F)n2)cc1)c1cccs1	i	i	-33	-119	-77	-52
COc1ccccc1N(CC(=O)NCCSCc1ccccc1)S(=O)(=O)c1ccc(C)cc1	25*	i	-16	8	30	5
CC(C)(C)c1ccc(OCC(=O)NNC(=S)NC(=O)c2ccco2)c(Br)c1	25*	-9*	-30	-11	28	2
O=C(O)c1ccccc1C(=O)Nc1ccc(Oc2cccc3ccccc23)cc1	/	i	28	/	94*	/
COCCNC(=O)COc1ccc(Br)cc1Cl	100*	i	-26	3	-68	3
NS(=O)(=O)c1ccc(Sc2ccccn2)c([N+](=O)[O-])c1	i	i	-15	15	-9	6
CCOc1ccc(CNc2ccc(S(N)(=O)=O)cc2)cc1	i	-5.1*	-16	9	15	-2
O=C(NCCC1=CCCCC1)C1CCC(CNc2nc(=S)[nH]c3ccccc23)CC1 (stereo unspecified)	i	i	-2	-1	99*	0
